Most compounds without a hit are left out; they make up all but 2.6% or so of the library.
TRPV1 agonist: agonists of human vanilloid receptor 1 (TRPV1) | Q8NER1 | TRPV1-expressing cells, Fluo-8 calcium influx, agonist mode | activation, % at 8.33 µM | actives 0.19% (n = 320,000) | AID 540275; in the data active = activation above about 80%; inconclusive = between about 30% and that limit; also: 0% is about no effect
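Cells expressing TRPV1 were dye-loaded with Fluo-8 and read kinetically: 10 s baseline, 3 min after compound (agonist portion), then 2 min after EC20 capsaicin (allosteric enhancer portion). Calcium-bound dye fluorescence at 480/520 nm.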
p53 reactivator: restores transcriptional activity of mutant p53 | Potency, µM (series often up to 92.2 µM), inactives show top-dose activity change, positive = activation, usual class: activators | AID 504706 | H1299 p53-A138V BP100-luciferase reporter, luminescence, 24 h | actives 0.063% (n = 320,000); active = well fitted activation curve with a large enough effect; inconclusive = small, poorly fitted or top-dose-only effect; inactive = no such curve, though single readings can be large or run the other way; also: potency is read from the fitted curve at half-maximal effect; % of control where 0% means no effect; nearly all actives have a fitted effect of over 45% in size
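H1299 (p53-null), stable ts p53-A138V + BP100-Luc; 1000 cells/well, Opti-MEM/10% FBS; cpd 4 pt, 1:5; 24 h, 37 deg C, 5% CO2; detection reagent 10 min RT; luminescence.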
KCNH2 3.1 block: blocks the human KCNH2 3.1 channel isoform. U2OS KCNH2 3.1, thallium flux FluxOr; stronger effect = lower value. activity change, % (tested at about 1.8 µM). actives 0.95% (n = 340,000). AID 720553;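 active = maximum activity change below -70%; inconclusive = maximum activity change from -70% to -50%; inactive = maximum activity change above -50%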;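 also: thallium influx rate constant from kinetic fluorescence after stimulation buffer; % is scaled to controls: 0 for no effect and ±100 for the full control effect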
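Virally transduced U2OS (3.1 isoform, 4 h infection in dark at RT) → overnight 37 C → FluxOr + Red40 in HBSS/HEPES, 45 min → stimulation buffer, 2 min kinetic read → rate constant vs DMSO controls.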
KCNH2 WT inh: KCNH2 (human, wildtype) channel inhibition; U2OS, BacMam KCNH2, thallium flux FluxOr; stronger effect = lower value; activity change, % at 1.84 µM; actives 0.37% (n = 340,000); AID 720551;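 active = maximum activity change below -70%; inconclusive = maximum activity change between -70% and -50%; inactive = maximum activity change above -50%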; also: % is scaled to controls: 0 for no effect and ±100 for the full control effect
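U2OS cells transduced with wild-type KCNH2 virus are loaded with FluxOr dye for 45 min, and thallium flux is measured in kinetic reads before and after stimulation buffer. Rate constants are normalized to DMSO controls.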
TRPV1 PAM: enhances activation of the human vanilloid receptor TRPV1. Q8NER1. TRPV1-expressing cells, Fluo-8 calcium influx, capsaicin EC20 potentiation. potentiation, % at 8.33 µM. AID 540277. actives 0.02% (n = 320,000); in the data active = potentiation above about 80%; inconclusive = between about 30% and that limit; also: 0% is about no effect
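Cells expressing TRPV1 were dye-loaded with Fluo-8 and read kinetically: 10 s baseline, 3 min after compound (agonist portion), then 2 min after EC20 capsaicin (allosteric enhancer portion). Calcium-bound dye fluorescence at 480/520 nm.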
ClpP mod: qHTS Assay for Activators of ClpP; ATP-dependent Clp protease proteolytic subunit (Bacillus subtilis (strain 168)), P80244; actives 1.9% (n = 340,000); Potency, µM (doses to about 57.5 µM), for inactives: at the highest dose activity change, negative = active; purified B. subtilis ClpP, FRET peptide cleavage, 20 min; active = well fitted falling curve with a large enough effect; inconclusive = small, poorly fitted or top-dose-only effect; inactive = no such curve, though single readings can be large or run the other way; also: potency is read from the fitted curve at half-maximal effect; the source files actives as falling curves though it sought activators and does not explain the sign; nearly all actives have a fitted effect of over 65% in size
Target sequence (P80244 whole entry, looked up): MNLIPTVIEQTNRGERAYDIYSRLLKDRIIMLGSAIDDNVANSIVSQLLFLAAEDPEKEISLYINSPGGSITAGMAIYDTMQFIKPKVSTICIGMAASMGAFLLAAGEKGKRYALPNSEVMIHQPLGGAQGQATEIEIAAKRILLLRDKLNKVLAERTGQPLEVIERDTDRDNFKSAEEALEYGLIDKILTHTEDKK
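FRET quenching reversal measured ClpP activation: 10 microg/mL B. subtilis ClpP at pH 8 with the FRET-FV decapeptide, read at 430 nm after 320 nm excitation. The 20-min minus 0-min signal was scaled between DMSO/no-enzyme wells and ADEP (5.8 microM final).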
Starred values were filed as active, the others as inactive; i = inactive; u = inconclusive; x = no result given.

SMILES	TRPV1 agonist	p53 reactivator	KCNH2 3.1 block	KCNH2 WT inh	TRPV1 PAM	ClpP mod
COc1ccccc1-c1nnc(Nc2nc3c(OC)cccc3s2)o1	-4.3	u	-14.4	3.9	11.5	35.5µM*
CCOC(=O)c1[nH]c2ccc(OC)cc2c1NC(=O)OC	0.4	-2.5%	-9.8	-12.4	-7.8	28.2µM*
Cc1cc2c(c(=O)n1-c1ccccc1)C1O[C@](c3ccsc3)(Cc3cc(C#N)ccc31)O2	i	x	x	x	i	x
N#Cc1c(N)c(C#N)c(-c2ccc3c(c2)OCO3)c2c1CCCC2	-1.4	-4.1%	-0.7	-4.0	-32.1	31.6µM*
O=C(NCCOCCn1c(=O)oc2ccccc21)Nc1ccc(Cl)cc1	x	x	x	x	x	1.6%
Cc1ccc2cc3c(N)c(C(=O)Nc4c(C)[nH]c(=O)[nH]c4=O)sc3nc2c1	2.1	3.8%	6.7	-10.5	-4.7	15.8µM*
Cc1ccc2c(c1)-c1c(c(C(=O)N3CCN(c4cc(Cl)ccc4C)CC3)nn1C)CS2	x	x	x	x	x	-2.8%
COc1cc2[nH]c(=O)n(CCCC(=O)NCCc3ccccc3)c(=O)c2cc1OC	0.8	10.4%	2.9	6.1	-3.6	-0.9%
NS(=O)(=O)c1cccc(NC(=O)COC(=O)CCSc2ccccc2)c1	10.4	-0.3%	-0.5	-3.9	-12.3	15.8µM*
CCN1CCN(CCNC(=O)c2ccc3c(c2)N(Cc2ccc(F)cc2)C(=O)/C(=C/c2ccccc2)S3)CC1	3.4	-8.2%	-87.5*	-20.2	8.7	x
O=C(CCc1nnc(CCCc2ccccc2)o1)NCC(F)(F)F	1.1	13.0%	-181.6*	-240.3*	u	0.0%
CC(C)(C)c1nnc(NC(=O)NS(=O)(=O)c2ccccc2)s1	-4.0	-0.5%	-22.8	12.6	-7.0	20µM*
O=S1(=O)CCN2C=C(Cl)C=C(Cl)C2=N1	-0.1	-0.5%	-11.8	-12.9	3.5	0.6%
CSc1ccc(/C=C2\C=C(C(O)c3ccc(SC)cc3)c3ccccc32)cc1 (stereo not drawn)	x	x	x	x	x	-0.3%
Cc1cc2cc(CCNS(=O)(=O)c3ccc(Br)cc3)c(=O)[nH]c2cc1C	x	x	x	x	x	-18.1%
CCN1CCc2c(sc(NC(=O)c3ccc(S(=O)(=O)N4CCCC4)cc3)c2C(=O)NC)C1	1.0	35.5µM*	9.4	11.8	-33.0	-1.1%
CCc1nc(N2CCN(C(=O)c3ccco3)CC2)c(C#N)c2c1COC(C)(C)C2	u	-5.2%	2.7	4.9	-14.8	3.4%
CN(C)S(=O)(=O)c1cc(NC(=O)C2=COCCO2)ccc1Cl	10.4	-2.1%	15.8	2.8	-12.6	-3.4%
O=C(N/N=C(\c1ccccc1)c1ccccn1)c1ccccc1Cl	u	u	-6.8	-11.8	-7.3	8.91µM*
COC(=O)c1ccccc1NC(=O)c1ccc2c(c1)C(=O)N(Cc1ccco1)C2=O	x	x	5.7	-19.4	x	28.2µM*
Cc1ccc(S(=O)(=O)N2CCN(C(=O)COC(=O)C3CCC3)CC2)c(C)c1	-0.3	0.6%	10.6	4.1	20.5	25.1µM*
Cc1cc(C(F)F)n2nc(C(=O)Nc3sc4c(c3C(N)=O)CCC4)nc2n1	-4.6	-11.2%	0.0	8.3	-15.3	1.7%
CCOC(=O)C1(CCOc2ccccc2)CCN(Cc2ccc(O)c(OCC)c2)CC1	2.1	x	-102.4*	-117.7*	26.7	x
CC(NC(=O)c1cccc(S(=O)(=O)N2CCN(Cc3ccccc3)CC2)c1)c1ccc(Br)cc1 (stereo not drawn)	-3.5	-9.1%	-37.3	13.9	11.2	25.1µM*
CC1(C(=O)NCc2ccc3c(c2)OCO3)CCN1C(=O)CC1CCCC1 (stereo not drawn)	x	x	x	x	x	0.0%
SMILES	TRPV1 agonist	p53 reactivator	KCNH2 3.1 block	KCNH2 WT inh	TRPV1 PAM	ClpP mod
Cc1cc(Nc2cccc(Cl)c2)nc2ccc(NC(=O)c3ccc(F)cc3Cl)cc12	x	x	x	x	x	28.2µM*
COc1ccc(NC(=O)c2cc(C3CCCCN3S(=O)(=O)c3ccccc3)on2)c(C)c1 (stereo not drawn)	x	x	x	x	x	0.3%
CCOC(=O)C1=CCCN(S(=O)(=O)c2ccc(C)cc2)C1	x	x	x	x	x	-6.2%
O=C1c2cccc3cccc(c23)C(=O)N1OS(=O)(=O)c1ccccc1	-1.4	22.5%	-0.3	6.5	-2.4	28.2µM*
COc1ccc(NC(=O)c2cc(-c3ccc(F)cc3OC)n[nH]2)c(C)c1	x	x	x	x	x	-1.5%
COc1ccc(CCNC(=O)Cn2c(=O)n(CC3CCCO3)c(=O)c3cc(OC)c(OC)cc32)cc1OC (stereo not drawn)	-2.2	-1.1%	-140.8*	29.4	3.2	-19.8%
COc1ccccc1N1CCN(S(=O)(=O)c2c(C)nc3sccn3c2=O)CC1	x	x	x	x	x	-1.8%
COc1ccc(OC)c(NC(=O)C2(C)CCN2C(=O)C(C)(C)c2ccccc2)c1 (stereo not drawn)	x	x	x	x	x	-0.7%
CCCn1c(=O)[nH]c(=O)c2c1nc(-c1ccc(OC(F)F)cc1)n2CCN1CCOCC1	24.4	-4.8%	-0.1	-4.2	-21.1	-7.8%
CSc1nc2ccc(NC(=O)CSc3nnc(N)s3)cc2s1	1.2	14.1%	-90.6*	-8.7	-26.4	-1.9%
COc1ccccc1NC(=S)NCCc1c[nH]c2ccccc12	26.2	-0.6%	-7.9	6.2	-16.1	-1.7%
CCCCN(C)C(=O)C1CCN(Cc2ccc(OCc3ccccc3)cc2)CC1	0.6	u	-74.5*	29.8	-5.2	0.2%
Cc1ccc(C2C=C(c3ccccc3OC(F)F)Nc3ncnn32)cc1 (stereo not drawn)	29.5	-9.0%	-7.7	6.5	-14.3	22.4µM*
COc1ccc(-n2nc3c(N4CCCC(C(=O)NCCc5ccccc5C)C4)nnc(C)c3c2C)cc1 (stereo not drawn)	x	x	x	x	x	3.9%
C=CCSC1=C(C#N)C(c2ccccc2C)CC(=O)N1 (stereo not drawn)	-0.7	-9.7%	-2.8	-3.4	-12.4	28.2µM*
CCN(CC)S(=O)(=O)c1ccc2c(c1)c(=O)c(C(=O)N1CCN(c3cccc(C)c3)C(C)C1)cn2C (stereo not drawn)	x	x	x	x	x	-1.3%
CCOc1ccc(-n2nc(CO)c(C(=O)NCc3cccnc3)n2)cc1	x	x	x	x	x	6.31µM*
Cc1cc(=O)oc2cc(OCC(=O)OCC(=O)Nc3ccc(C(N)=O)cc3)ccc12	0.9	-0.4%	-2.4	1.4	3.2	x
COc1ccc(CN(C(=O)c2cccs2)c2ccccc2C(=O)O)cc1	0.8	-1.2%	-10.1	2.1	15.1	0.5%
Cc1ccc(Cn2nnnc2CN2CCC(c3nc4ccc(Cl)cc4[nH]3)CC2)cc1	-2.3	-14.0%	-87.9*	-2.3	7.1	-2.1%
O=C(c1cccn2c(=O)c3ccc(Cl)cc3nc12)N1CCN(Cc2ccc3c(c2)OCO3)CC1	-0.5	2.1%	-10.9	0.6	4.4	22.4µM*
Cc1ccccc1CN1C(=O)/C(=C\c2ccc(C(=O)NCCN3CCOCC3)cc2)Sc2ccccc21	1.1	-5.1%	1.5	-0.2	5.1	-10.3%

Screening results deposited in PubChem BioAssay by National Center for Advancing Translational Sciences (NCATS).
